{"source": "PubChem BioAssay (Tox21)", "note": "Records with an inconclusive call do not appear. The source made the active and inactive calls. The call rests on the fitted dose curve; in most records, active means well fitted curve in the direction sought with a large enough effect in the repeat runs; inconclusive means weak or mixed curves; inactive means no such curve, though single readings can be large; an effect the other way counts as inactive or inconclusive. On the % scale 0 is the no-effect control and ±100 the full control effect; potency means the concentration at half of the fitted maximal effect."}
{"test": "qHTS assay for identifying genotoxic compounds that show differential cytotoxicity against isogenic chicken DT40 cell lines with known DNA damage response pathways - wild type cell line (AID 743012); further: nearly all actives have a fitted effect of over 60% in size", "conditions": "DT40 wild type chicken cells viability, CellTiter-Glo, 40 h; series mostly up to 68.4 µM; activity change, negative = cytotoxicity: at the top concentration", "summary_of_the_method": "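Cytotoxicity in repair-proficient parental chicken DT40 cells serves as the comparator for Rad54/Ku70- and Rev3-deficient lines. Cells were exposed to compounds for 40 h at 37 C/5% CO2, and ATP-based luminescence (CellTiter-Glo) measured viability.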"}
{"compound": "CC(C)Nc1ccc(NC(C)C)c2c1C(=O)c1ccccc1C2=O", "activity change, negative = cytotoxicity": "0.509% (inactive)"}
{"compound": "O=C(OCCc1ccccc1)c1ccccc1", "activity change, negative = cytotoxicity": "11.8% (inactive)"}
{"compound": "CCCCCCCN", "activity change, negative = cytotoxicity": "1.13% [at 95 µM] (inactive)"}
{"compound": "CCCCC(CC)COC(=O)COc1ccc(Cl)cc1Cl", "note": "(centres undefined)", "activity change, negative = cytotoxicity": "2.4% [at 95 µM] (inactive)"}
{"compound": "C=CCOC(=O)CCC1CCCCC1", "activity change, negative = cytotoxicity": "2.04% (inactive)"}
{"compound": "CC1=CCCC(C)(C)C12CCC(C)O2", "note": "(centres undefined)", "Potency": "24.3 µM (active)"}
{"compound": "Nc1cccc([N+](=O)[O-])c1", "activity change, negative = cytotoxicity": "1.96% (inactive)"}
{"compound": "C[N+]1(CC2COC(c3ccccc3)(C3CCCCC3)O2)CCCCC1", "note": "(centres undefined)", "Potency": "2.66 µM (active)"}
{"compound": "c1ccc(CNCCNCc2ccccc2)cc1", "activity change, negative = cytotoxicity": "-19.7% (inactive)"}
{"compound": "C=CC(=O)OCCOc1ccccc1", "Potency": "54.4 µM (active)"}
{"compound": "COc1cc(C(=O)OCCCN2CCCN(CCCOC(=O)c3cc(OC)c(OC)c(OC)c3)CC2)cc(OC)c1OC", "Potency": "8.41 µM (active)"}
{"compound": "O=C(c1ccc(F)cc1)C1CCN(CCn2c(=S)[nH]c3ccccc3c2=O)CC1", "Potency": "18.8 µM (active)"}
{"compound": "Cc1cc(C(=O)O)ccc1[N+](=O)[O-]", "activity change, negative = cytotoxicity": "-0.652% (inactive)"}
{"compound": "C#Cc1cccc(Nc2ncnc3cc(OCCOC)c(OCCOC)cc23)c1", "Potency": "11.9 µM (active)"}
{"compound": "CC(=O)NO", "activity change, negative = cytotoxicity": "15.4% (inactive)"}
{"compound": "C#C[C@]1(O)CC[C@H]2[C@@H]3CCc4cc(OC5CCCC5)ccc4[C@H]3CC[C@@]21C", "Potency": "1.68 µM (active)"}
{"compound": "NC(N)=NCCC[C@H](N)C(=O)O", "activity change, negative = cytotoxicity": "4.49% (inactive)"}
{"compound": "CC1=CC[C@H](C(C)C)C=C1", "Potency": "61.1 µM (active)"}
{"compound": "COC(C)OC", "activity change, negative = cytotoxicity": "0.974% (inactive)"}
{"compound": "NCC(=O)CCC(=O)O", "activity change, negative = cytotoxicity": "4.68% (inactive)"}
{"compound": "C=C1C(=C/C=C2\\CCC[C@]3(C)[C@@H]([C@H](C)/C=C/[C@@H](O)C4CC4)CC[C@@H]23)C[C@@H](O)C[C@@H]1O", "Potency": "11.9 µM (active)"}
{"compound": "COc1ccc(C(=O)N2CCN(CC(=O)N3CCOCC3)CC2)cc1", "activity change, negative = cytotoxicity": "18.6% (inactive)"}
{"compound": "CCCCO", "Potency": "inactive"}
{"compound": "CCC(=O)O[C@]1(C(=O)CCl)[C@@H](C)C[C@H]2[C@@H]3CCC4=CC(=O)C=C[C@]4(C)[C@@]3(F)[C@@H](O)C[C@@]21C", "Potency": "13.3 µM (active)"}
{"compound": "COC(=O)C1=C(C)NC(COC(N)=O)=C(C(=O)OC(C)C)C1c1cccc(Cl)c1Cl", "note": "(centres undefined)", "Potency": "23.7 µM (active)"}
{"compound": "CN(C)C(=O)NC1(c2ccccc2)CCN(CC[C@@]2(c3ccc(F)c(F)c3)CN(C(=O)c3ccccc3)CCO2)CC1", "Potency": "40.2 µM (active)"}
{"compound": "CC(C)(C)OCC1CO1", "note": "(centres undefined)", "activity change, negative = cytotoxicity": "1.09% [at 95 µM] (inactive)"}
{"compound": "CCc1c(C(=O)NN2CCCCC2)nn(-c2ccc(Cl)cc2Cl)c1-c1ccc(Br)cc1", "Potency": "13.7 µM (active)"}
{"test": "qHTS assay for identifying genotoxic compounds that show differential cytotoxicity against isogenic chicken DT40 cell lines with known DNA damage response pathways - Rev3 mutant cell line (AID 743014); further: nearly all actives have a fitted effect of over 55% in size", "conditions": "chicken DT40 Rev3-/- viability, CellTiter-Glo, 40 h; series mostly up to 68.4 µM; activity, negative = cytotoxicity: at the top concentration"}
{"compound": "O=C(OCCc1ccccc1)c1ccccc1", "activity, negative = cytotoxicity": "-22.8% (inactive)"}
{"compound": "CCCCC(CC)COC(=O)COc1ccc(Cl)cc1Cl", "note": "(centres undefined)", "activity, negative = cytotoxicity": "0.061% [at 95 µM] (inactive)"}
{"compound": "Nc1cccc([N+](=O)[O-])c1", "activity, negative = cytotoxicity": "1.13% (inactive)"}
{"compound": "c1ccc(CNCCNCc2ccccc2)cc1", "activity, negative = cytotoxicity": "-14.8% (inactive)"}
{"compound": "C=CC(=O)OCCOc1ccccc1", "Potency": "61.1 µM (active)"}
{"compound": "COc1cc(C(=O)OCCCN2CCCN(CCCOC(=O)c3cc(OC)c(OC)c(OC)c3)CC2)cc(OC)c1OC", "Potency": "15 µM (active)"}
{"compound": "CC1=CC=C(C(C)C)CC1", "activity, negative = cytotoxicity": "-24.2% (inactive)"}
{"compound": "C#Cc1cccc(Nc2ncnc3cc(OCCOC)c(OCCOC)cc23)c1", "Potency": "21.1 µM (active)"}
{"compound": "CC1=CC[C@H](C(C)C)C=C1", "Potency": "68.6 µM (active)"}
{"compound": "COC(C)OC", "activity, negative = cytotoxicity": "-0.182% (inactive)"}
{"compound": "NCC(=O)CCC(=O)O", "activity, negative = cytotoxicity": "10.9% (inactive)"}
{"compound": "COc1ccc(C(=O)N2CCN(CC(=O)N3CCOCC3)CC2)cc1", "activity, negative = cytotoxicity": "-10.8% (inactive)"}
{"compound": "CCCCO", "Potency": "inactive"}
{"compound": "CCC(=O)O[C@]1(C(=O)CCl)[C@@H](C)C[C@H]2[C@@H]3CCC4=CC(=O)C=C[C@]4(C)[C@@]3(F)[C@@H](O)C[C@@]21C", "Potency": "2.37 µM (active)"}
{"compound": "Cc1ccccc1S(=O)(=O)O", "activity, negative = cytotoxicity": "19.3% [at 95 µM] (inactive)"}
{"compound": "CN(C)C(=O)NC1(c2ccccc2)CCN(CC[C@@]2(c3ccc(F)c(F)c3)CN(C(=O)c3ccccc3)CCO2)CC1", "Potency": "25.3 µM (active)"}
{"compound": "CC(C)(C)OCC1CO1", "note": "(centres undefined)", "activity, negative = cytotoxicity": "2.35% [at 95 µM] (inactive)"}
{"compound": "CCc1c(C(=O)NN2CCCCC2)nn(-c2ccc(Cl)cc2Cl)c1-c1ccc(Br)cc1", "Potency": "15.4 µM (active)"}
{"test": "qHTS assay for identifying genotoxic compounds that show differential cytotoxicity against isogenic chicken DT40 cell lines with known DNA damage response pathways - Rad54/Ku70 mutant cell line (AID 743015); further: nearly all actives have a fitted effect of over 60% in size", "conditions": "DT40 Rad54/Ku70 mutant viability, CellTiter-Glo, 40 h; series mostly up to 66.8 µM; activity change, negative = cytotoxicity: at the top concentration"}
{"compound": "CC(C)Nc1ccc(NC(C)C)c2c1C(=O)c1ccccc1C2=O", "activity change, negative = cytotoxicity": "-23.9% (inactive)"}
{"compound": "O=C(OCCc1ccccc1)c1ccccc1", "activity change, negative = cytotoxicity": "-29.2% (inactive)"}
{"compound": "C=CCOC(=O)CCC1CCCCC1", "activity change, negative = cytotoxicity": "-1.76% (inactive)"}
{"compound": "CC1=CCCC(C)(C)C12CCC(C)O2", "note": "(centres undefined)", "Potency": "13.7 µM (active)"}
{"compound": "C[N+]1(CC2COC(c3ccccc3)(C3CCCCC3)O2)CCCCC1", "note": "(centres undefined)", "Potency": "5.31 µM (active)"}
{"compound": "COS(=O)(=O)C(F)(F)F", "activity change, negative = cytotoxicity": "1.22% [at 95.1 µM] (inactive)"}
{"compound": "O=C(c1ccc(F)cc1)C1CCN(CCn2c(=S)[nH]c3ccccc3c2=O)CC1", "Potency": "6.68 µM (active)"}
{"compound": "Cc1cc(C(=O)O)ccc1[N+](=O)[O-]", "activity change, negative = cytotoxicity": "0.167% (inactive)"}
{"compound": "C#Cc1cccc(Nc2ncnc3cc(OCCOC)c(OCCOC)cc23)c1", "Potency": "13.3 µM (active)"}
{"compound": "CC(=O)NO", "activity change, negative = cytotoxicity": "-3.91% (inactive)"}
{"compound": "C#C[C@]1(O)CC[C@H]2[C@@H]3CCc4cc(OC5CCCC5)ccc4[C@H]3CC[C@@]21C", "Potency": "5.31 µM (active)"}
{"compound": "NC(N)=NCCC[C@H](N)C(=O)O", "activity change, negative = cytotoxicity": "5.67% (inactive)"}
{"compound": "CC1=CC[C@H](C(C)C)C=C1", "Potency": "61.1 µM (active)"}
{"compound": "CCCCCCCCCCCCCCCCCCOS(=O)(=O)O", "activity change, negative = cytotoxicity": "16.5% (inactive)"}
{"compound": "NCC(=O)CCC(=O)O", "activity change, negative = cytotoxicity": "5.74% (inactive)"}
{"compound": "C=C1C(=C/C=C2\\CCC[C@]3(C)[C@@H]([C@H](C)/C=C/[C@@H](O)C4CC4)CC[C@@H]23)C[C@@H](O)C[C@@H]1O", "Potency": "13.3 µM (active)"}
{"compound": "COc1ccc(C(=O)N2CCN(CC(=O)N3CCOCC3)CC2)cc1", "activity change, negative = cytotoxicity": "4.25% (inactive)"}
{"compound": "CCCCO", "Potency": "inactive"}
{"compound": "CCC(=O)O[C@]1(C(=O)CCl)[C@@H](C)C[C@H]2[C@@H]3CCC4=CC(=O)C=C[C@]4(C)[C@@]3(F)[C@@H](O)C[C@@]21C", "Potency": "29.8 µM (active)"}
{"compound": "Cc1ccccc1S(=O)(=O)O", "activity change, negative = cytotoxicity": "18.4% [at 95.1 µM] (inactive)"}
{"compound": "COC(=O)C1=C(C)NC(COC(N)=O)=C(C(=O)OC(C)C)C1c1cccc(Cl)c1Cl", "note": "(centres undefined)", "Potency": "23.7 µM (active)"}
{"compound": "CN(C)C(=O)NC1(c2ccccc2)CCN(CC[C@@]2(c3ccc(F)c(F)c3)CN(C(=O)c3ccccc3)CCO2)CC1", "Potency": "28.4 µM (active)"}
{"compound": "CCc1c(C(=O)NN2CCCCC2)nn(-c2ccc(Cl)cc2Cl)c1-c1ccc(Br)cc1", "Potency": "13.7 µM (active)"}
